Measurements as given in PubChem BioAssay AID1839 (Johns Hopkins Ion Channel Center, 2009).
In all, about 2,400 compounds went through this assay and about 220 (9.2%) were called active. This is one part of a sample in which actives are shown more often than they occur.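 The calls were made as follows: active = signal change above the mean of dofetilide-free buffer controls plus 3 SD, so a positive margin; inactive = the rest.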

Assay: nonspecific flux effects in parental CHO-K1, confirmation, counter-screen for hERG block protection project, cell-based, CHO-K1 parental line, FluxOR thallium flux (AID 1839);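 also: compounds applied alone with no dofetilide to cells lacking hERG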
Details: CHO-K1 parental cells, FluxOR thallium flux fluorescence; at 10 µM

Row | Compound | signal change vs control minus 3*SD hit threshold (margin above threshold, higher = more increase)
1 | COc1cccc(C=NCCCN=Cc2cccc(OC)c2O)c1O | 0.5% (active)
2 | CC(C)(C)c1cc(C(=O)NNC(=O)c2ccc(Cl)cc2)no1 | -1.2% (inactive)
3 | CCn1c(O)c(N=NC(=O)CNC(=O)c2ccccc2F)c2ccccc21 | -28.7% (inactive)
4 | CCCSC(=S)c1c(C)[nH]n(-c2ccccc2)c1=O | -12.5% (inactive)
5 | COc1cccc(C(=O)NNC(=O)C(=O)Nc2cccc(Cl)c2C)c1 | -6.7% (inactive)
6 | CCCCOC(=O)c1ccc(NC(=S)NC(=O)c2c(Cl)cnn2C)cc1 | -18.6% (inactive)
7 | CCOC(=O)c1sc(NC(=S)NC(=O)c2ccco2)nc1C | -14.4% (inactive)
8 | CCc1cc2cc(C)cc(C)c2[nH]c1=S | -11.2% (inactive)
9 | COc1cc(C(=O)Nc2ccc(O)cc2C(=O)O)ccc1OC(C)=O | -19.9% (inactive)
10 | O=C(N/N=C1/C(=O)c2cccc3cccc1c23)c1ccc(Cl)cc1 | 41.5% (active)
11 | CCOC(=O)N1CCN(C(=O)COC(=O)c2cc(Cl)c(O)c(Cl)c2)CC1 | -24.7% (inactive)
12 | CN(Cc1ccccc1)C(=S)NC(=O)c1cccs1 | -20.6% (inactive)
13 | CC1Cc2ccccc2N1C(=S)NC(=O)c1ccco1 (configuration not stated) | -28.6% (inactive)
14 | CC(C)COc1ccc(-c2nn(-c3ccccc3)cc2C(=O)Nc2nccs2)cc1 | -25.4% (inactive)
15 | COc1ccccc1NC(=O)C(=O)NNC(=O)COc1ccc2ccccc2c1 | 59.2% (active)
16 | Cc1ccc(C(=O)N/N=C(/CC(=O)c2cccs2)C(F)(F)F)cc1 | -22.1% (inactive)
17 | Cc1ccccc1C(=O)NNC(=O)c1cccc([N+](=O)[O-])c1 | -30% (inactive)
18 | Cc1ccc(NC(=O)CN2C(=O)S/C(=C\c3ccc(-c4cccc(C(=O)O)c4C)o3)C2=O)cc1 | -30.6% (inactive)
19 | COc1cccc(OC)c1C(=O)NC(=S)N1CCN(c2ccc(C(F)(F)F)cc2[N+](=O)[O-])CC1 | -46.3% (inactive)
20 | COCC(=O)NC1CC2CCC(C1)N2C(=S)Nc1ccccc1C(=O)OC (configuration not stated) | -14.6% (inactive)
21 | COc1ccc(C(=O)NNC(=O)C(=O)NC2CCCCC2)cc1 | -33.5% (inactive)
22 | CCC1(c2ccc(Cl)cc2)NC(=S)N(c2ccc(C)c(C)c2)N1 (configuration not stated) | 40.7% (active)
23 | COc1ccc(-c2cc(C(F)(F)F)nc(SCC(=O)NCc3cccs3)n2)cc1 | -17.2% (inactive)
24 | CC1CCN(C(=S)NC(=O)c2cccs2)CC1 | -12% (inactive)
25 | CC1Cc2ccccc2N1C(=S)NC(=O)c1ccc(Cl)cc1Cl (configuration not stated) | 23.8% (active)

Row | Compound | signal change vs control minus 3*SD hit threshold (margin above threshold, higher = more increase)
26 | O=C(NC(=S)NCCC1=CCCCC1)c1ccco1 | 22.8% (active)
27 | Oc1c(Cl)cc(Cl)cc1/C=N/c1nccs1 | -6.3% (inactive)
28 | NC(=O)CSc1nc2ccccc2c(=O)n1CCc1ccccc1 | -28.3% (inactive)
29 | CC1=C(C#N)C(Nc2cc(C)ccn2)(C(F)(F)F)C(=O)N1 (configuration not stated) | -31.1% (inactive)
30 | Cc1ccc(NC(=O)c2cc(NC(=O)/C=C\C(=O)O)ccc2N2CCCCC2)cc1 | -12.7% (inactive)
31 | CCOc1ccc2nc(/N=C/c3nc(-c4ccccc4)oc3O)sc2c1 | -18.5% (inactive)
32 | CCCCOC(=O)c1ccc(NC(=S)NC(=O)c2c(Br)c(C)nn2C)cc1 | 6.3% (active)
33 | CC(C)(C)c1ccc(C(=O)NC(=S)N2CCCC2)cc1 | -17.2% (inactive)
34 | CC1=NN(C(=O)c2ccc(Cl)cc2)C(O)(c2ccccc2)C1 (configuration not stated) | -21.7% (inactive)
35 | CCc1nnc(NC(=O)C2CCCCN2S(=O)(=O)c2ccccc2)s1 (configuration not stated) | -23% (inactive)
36 | S=c1[nH]c2cc(Cl)ccc2s1 | 38.9% (active)
37 | Cc1ccc(NC(=O)C(=O)NNC(=O)c2cccs2)cc1 | 27.4% (active)
38 | CCSc1nc(=S)cc(C)[nH]1 | 26.3% (active)
39 | Cc1c(C#N)c(O)[nH]c(=O)c1N=Nc1ccc(Br)cc1C(=O)O | -28.4% (inactive)
40 | COc1ccc(CCNS(=O)(=O)c2csc(C(N)=O)c2)cc1OC | -34.6% (inactive)
41 | CCCn1c(SC(C)C(=O)N2CCOCC2)nc2ccc(Br)cc2c1=O (configuration not stated) | -28.1% (inactive)
42 | O=C(Nc1ccccc1)OCCCCCOC(=O)Nc1ccccc1 | -25.4% (inactive)
43 | CCOC(=O)N/N=C\c1ccc(-c2cc(Cl)ccc2Cl)o1 | -32% (inactive)
44 | Cc1nc(-c2ccccc2)cn(O)c1=O | -14.6% (inactive)
45 | CCC1CCCCN1C(=S)NC(=O)c1ccc([N+](=O)[O-])cc1 (configuration not stated) | -2.3% (inactive)
46 | Cc1c(C)c2ccc(OCC(=O)N[C@@H](Cc3ccccc3)C(=O)O)cc2oc1=O | -15.2% (inactive)
47 | CCc1ccc(/C=N/NC(=O)c2nnn(-c3nonc3N)c2C(C)C)cc1 | -35% (inactive)
48 | CN(C)S(=O)(=O)c1cc(NC2CC(=O)N(c3ccc(F)cc3)C2=O)ccc1Cl (configuration not stated) | -30.5% (inactive)
49 | CC(CCc1ccccc1)NC(=S)NC(=O)c1ccco1 (configuration not stated) | 0% (inactive)
50 | CCc1nc2sc3c(c2c(=S)[nH]1)CC(C)(C)OC3 | -18.6% (inactive)

Row | Compound | signal change vs control minus 3*SD hit threshold (margin above threshold, higher = more increase)
51 | COc1ccc2nc(/N=C/c3c(C)[nH]n(-c4ccc(C)cc4)c3=O)sc2c1 | 62.6% (active)
52 | C=CCc1cccc(C2Nc3ccccc3C(=O)N2O)c1O (configuration not stated) | -26.4% (inactive)
53 | COc1ccc(NC(=O)C(=O)NNC(=O)c2ccc(Cl)cc2Cl)cc1 | -20.1% (inactive)
54 | O=C(O)CCCCCNc1nc(=S)[nH]c2ccccc12 | -17.7% (inactive)
55 | Oc1c(N=NC(=S)Nc2ccccc2F)c2ccccc2n1Cc1ccccc1 | -17.5% (inactive)
56 | CN(C(=S)NC(=O)c1ccccc1Br)C1CCCCC1 | -13.4% (inactive)
57 | CCOC(=O)c1sc(=S)n2c1[nH]c(=O)c1ccc(C(=O)OC)cc12 | 27.7% (active)
58 | CC(C)OC(=O)c1c2nc3ccccc3nc2n2c1[nH]c(=O)c1ccccc12 | 29.4% (active)
59 | COC(=O)C1=NN(C(=O)c2ccc(C)cc2)C(O)(c2ccc(Cl)cc2)C1 (configuration not stated) | 46.4% (active)
60 | CC(=O)Oc1c(-c2ccc(Br)o2)oc2ccccc2c1=O | 63.5% (active)
61 | CCCN(CCC)C(=S)NC(=O)c1ccc(Cl)cc1Cl | 27% (active)
62 | Cc1csc2ncc(C(=O)N3c4ccccc4CC3C)c(=O)n12 (configuration not stated) | -16.4% (inactive)
63 | CCOC(=O)C1=NN(C(=O)c2cccc(Br)c2)C(O)(C(C)(C)C)C1 (configuration not stated) | 49.8% (active)
64 | Cc1cc(NC(=O)CCCn2cnc([N+](=O)[O-])n2)no1 | -28.2% (inactive)
65 | COc1cccc2sc(Nc3nnc(-c4cccs4)o3)nc12 | 14.3% (active)
66 | Cn1cc(/C=C2\SC(=O)NC2=S)c2ccccc21 | -27.6% (inactive)
67 | Cc1ccc(NC(=O)C2C3CCC(O3)C2C(=O)O)cc1C (configuration not stated) | -26% (inactive)
68 | CCOC(=O)c1c(-c2ccc(C)o2)csc1NC(=S)NC(=O)N(C)C | -14.3% (inactive)
69 | Cc1noc(C)c1CSc1ncnc2sc3c(c12)CCCCC3 | -14.1% (inactive)
70 | S=c1[nH]c2ccc(Cl)cc2s1 | 36.9% (active)
71 | Cc1ccccc1OC(=O)n1c(=S)oc2cc(Cl)ccc21 | -25.4% (inactive)
72 | COC(=O)c1c(NS(=O)(=O)c2ccc3ccccc3c2)sc2c1CCCC2 | -22.4% (inactive)
73 | O=C(CSc1nc(N2CCCCC2)nc(N2CCCCC2)n1)c1ccccc1 | -13.7% (inactive)
74 | COc1ccccc1C(=O)NNC(=O)C(=O)NCc1ccccc1 | 3.6% (active)
75 | Cc1[nH]c(-c2ccccn2)nc(=S)c1Cl | 18.1% (active)

Row | Compound | signal change vs control minus 3*SD hit threshold (margin above threshold, higher = more increase)
76 | COc1ccc(C)cc1NC(=O)C(=O)NNC(=O)c1ccco1 | 23.7% (active)
77 | CCOP(=O)(OCC)C(NC(=O)c1ccc(OC)c(OC)c1)c1ccccc1 (configuration not stated) | -21.4% (inactive)
78 | COC(=O)C1=NN(C(=O)c2cccc(Br)c2)C(O)(c2ccc(Cl)cc2)C1 (configuration not stated) | 64.5% (active)
79 | CN(C(=O)c1ccc(Cl)c(S(=O)(=O)N2CCOCC2)c1)c1ccccc1C(=O)O | -13.3% (inactive)
80 | Cc1cccc(C(=O)NNC(=S)NC(=O)c2ccccc2)c1 | -45% (inactive)
81 | CCOC(=O)C1C(c2ccccc2)C(C(=O)OCC)C1c1ccccc1 (configuration not stated) | -27.3% (inactive)
82 | O=C(NC(=S)NCCC1=CCCCC1)c1ccc(Br)o1 | -1.2% (inactive)
83 | CCc1ccc(C(C)NC(=O)C2CCCC2)cc1 (configuration not stated) | -18.1% (inactive)
84 | Cc1ccc(N/C=C/C(=O)c2cccs2)cc1 | -25.9% (inactive)
85 | C/C(CC(=O)Nc1ccccn1)=N\NC(=O)C(=O)Nc1cccc(Cl)c1C | -14.9% (inactive)
86 | O=C(NC(=S)Nc1nc2c(s1)CSc1ccccc1-2)c1ccccc1 | -20.9% (inactive)
87 | O=C1CC(N2CCN(c3ccccc3Cl)CC2)C(=O)N1c1ccc(F)cc1 (configuration not stated) | -20.8% (inactive)
88 | O=C(CNC(=S)NC(=O)c1ccc(Br)o1)c1ccccc1 | -26.3% (inactive)
89 | Cc1nn(CCC(=O)NNC(=S)Nc2ccc(F)cc2)c(C)c1[N+](=O)[O-] | -35.8% (inactive)
90 | O=C(Nc1ccc(Cl)c(Cl)c1)Nc1nnc(CSc2ccccc2)s1 | -17.6% (inactive)
91 | COc1ccc(OCC(=O)Nc2c3c(nn2-c2ccc(OC)cc2)CS(=O)(=O)C3)cc1 | -14.9% (inactive)
92 | CC12CCC(C(=O)OC3CCCCC3)(OC1=O)C2(C)C (configuration not stated) | -36.3% (inactive)
93 | C=CCN(c1ccc(Cl)cc1)S(=O)(=O)c1cccc(C(=O)O)c1 | -22.9% (inactive)
94 | COc1ccc(NC(=S)NC(=O)c2ccc(Br)o2)cc1 | -13.4% (inactive)
95 | Cc1nn(-c2ccccc2)c(C)c1S(=O)(=O)O | -23.2% (inactive)
96 | O=C(NC(=S)NCCc1ccc(Cl)cc1)c1ccco1 | -21.7% (inactive)
97 | COc1ccc(NC(=O)CSCC(=O)Oc2c(OC)cccc2OC)cc1 | -30.4% (inactive)
